# Inconclusive results are not listed. The source made the active and inactive calls. Rule for the calls: active = hit-call score of the fitted dose curve at least 0.9, where 1 is the maximum; inconclusive = response in the unintended direction; inactive = score below 0.9.
# Assays:
# [1] = molecular target: human Vascular Endothelial Growth Factor Receptor 2 (VEGFR2), KDR (gene 3791) (UniProt P35968); assay: NVS_ENZ_hVEGFR2: NovaScreen (NVS) Enzymatic Assay for human Vascular Endothelial Growth Factor Receptor 2 (VEGFR2) (AID 2283230)
# Summary of the method: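 Cell-free recombinant VEGFR2 kinase, fluorescent substrate with electrophoretic mobility-shift separation; read 1 h after dosing. Screened at 25 uM in duplicate, hits to concentration-response up to 50 uM; loss-of-signal versus DMSO.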
# [2] = molecular target: sheep Cyclooxygenase-2 (Cox2), PTGS2 (gene 443460) (UniProt P79208); assay: NVS_ENZ_oCOX2: NovaScreen (NVS) Enzymatic Assay for sheep Cyclooxygenase-2 (Cox2) (AID 2283231)
# Summary of the method: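 Ovine placental enzyme, cell-free; chemical added, 0.66 h, absorbance (colorimetric). Screen 25 uM in duplicate; ≥threshold hits titrated, top 50 uM. Inhibition = signal loss vs DMSO.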
# [3] = NVS_GPCR_bNPY_NonSelective: NovaScreen (NVS) G Protein-Coupled Receptor Assay for bovine Neuropeptide Y (NPY) Receptor, Non-selective Binding (AID 2283245)
# Summary of the method: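 Bovine hippocampal membranes incubated 1 hour with radioligand and test chemical. Bound ligand measured by filter-based scintillation counting. Single-concentration screen at 25 uM in duplicate, then concentration-response up to 50 uM.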
# [4] = molecular target: guinea pig Leukotriene D4 Receptor (LTD4), CYSLTR1 (gene 100135514) (UniProt Q2NNR5); assay: NVS_GPCR_gLTD4: NovaScreen (NVS) G Protein-Coupled Receptor Assay for guinea pig Leukotriene D4 Receptor (LTD4) (AID 2283248)
# Summary of the method: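 Radioligand displacement on guinea pig lung membranes, 1 h incubation, filtration and scintillation counting; DMSO as negative control. Duplicate 25 uM primary screen, then singleton concentration-response up to 50 uM.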
# [5] = molecular target: human Serotonin, 5-Hydroxytryptamine Receptor 2A (5HT2A), HTR2A (gene 3356) (UniProt P28223); assay: NVS_GPCR_h5HT2A: NovaScreen (NVS) G Protein-Coupled Receptor Assay for human Serotonin, 5-Hydroxytryptamine Receptor 2A (5HT2A) (AID 2283249)
# Summary of the method: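 Human cortex membranes, cell-free radioligand binding; filter-based scintillation read 1.5 h after dosing. Duplicate screen at 25 uM first; displacement of specific binding (loss of signal) versus DMSO.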
# [6] = molecular target: human Serotonin, 5-Hydroxytryptamine Receptor 5A (5HT5A), HTR5A (gene 3361) (UniProt P47898); assay: NVS_GPCR_h5HT5A: NovaScreen (NVS) G Protein-Coupled Receptor Assay for human Serotonin, 5-Hydroxytryptamine Receptor 5A (5HT5A) (AID 2283251)
# Summary of the method: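 Cell-free radioligand displacement binding on HEK293-derived membrane protein, 1 h incubation, filter-based scintillation counting. Primary screen in duplicate at 25 uM, actives followed in concentration series; loss of signal fitted versus DMSO.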
# [7] = molecular target: guinea pig Opioid, Kappa 1 Receptor (OpiateK), OPRK1 (gene 100135587) (UniProt P41144); assay: NVS_GPCR_gOpiateK: NovaScreen (NVS) G Protein-Coupled Receptor Assay for guinea pig Opioid, Kappa 1 Receptor (OpiateK) (AID 2283252);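 note: radioligand displacement from kappa opioid receptor in guinea pig cerebellar membranes; active means reduced radioligand binding relative to DMSO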
# Summary of the method: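 Guinea pig cerebellar membranes were incubated with a radioligand for 2 h after compound addition; bound radioactivity was read by filter-based scintillation counting. Loss of specific binding relative to DMSO baseline defined activity; primary screen at 25 uM in duplicate.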
# [8] = test system: bovine Histamine 1 Receptor (H1), gene 281231; assay: NVS_GPCR_bH1: NovaScreen (NVS) G Protein-Coupled Receptor Assay for bovine Histamine 1 Receptor (H1) (AID 2283246)
# Summary of the method: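 Radioligand displacement on bovine cerebellar membranes, 1 h after dosing, filter-based scintillation read-out; loss of signal vs DMSO. Duplicate single-concentration screen at 25 uM, then concentration-response up to 50 uM for hits.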
# [9] = molecular target: sheep Cyclooxygenase-1 (Cox1), PTGS1 (gene 443551) (UniProt P05979); assay: NVS_ENZ_oCOX1: NovaScreen (NVS) Enzymatic Assay for sheep Cyclooxygenase-1 (Cox1) (AID 2283239);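 note: actives reduce cyclooxygenase activity so potencies are for inhibitors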
# Summary of the method: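 Absorbance read-out of cyclooxygenase activity in a cell-free preparation from sheep seminal vesicles, taken 0.66 hour after dosing. Initial testing was in duplicate at 25 uM, and confirmatory testing was run in concentration series.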
# [10] = molecular target: rabbit Imidazoline 2 Central (I2C), CKB (gene 100009085) (UniProt P00567); assay: NVS_ENZ_rabI2C: NovaScreen (NVS) Enzymatic Assay for rabbit Imidazoline 2 Central (I2C) (AID 2283228)
# Summary of the method: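 Rabbit brain membranes, cell-free; readout by filter-based scintillation counting 1.5 hours after dosing, loss of signal vs DMSO. Initial duplicate test at 25 uM, then concentration-response with 50 uM top concentration.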
# [11] = molecular target: bovine Dopamine Receptor (DR), Non-selective Binding, DRD1 (gene 281125) (UniProt Q95136); assay: NVS_GPCR_bDR_NonSelective: NovaScreen (NVS) G Protein-Coupled Receptor Assay for bovine Dopamine Receptor (DR), Non-selective Binding (AID 2283241)
# Summary of the method: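 Bovine striatal membranes; radioligand displacement read by filtration and scintillation counting 1 h after dosing, loss of signal vs DMSO. Screened in duplicate at 25 uM, then concentration-response for hits.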
# [12] = molecular target: human Adenosine A1 Receptor (AdoRA1), ADORA1 (gene 134) (UniProt P30542); assay: NVS_GPCR_hAdoRA1: NovaScreen (NVS) G Protein-Coupled Receptor Assay for human Adenosine A1 Receptor (AdoRA1) (AID 2283254)
# Summary of the method: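 Hum. cortical membranes + radioligand, cmpd 1 h; filtration, scintillation count. Readout = decrease vs DMSO. Primary 25 uM dup; hits → conc. series.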
# [13] = test system: bovine Angiotensin II Receptor Type 2 (AT2), gene 407157; assay: NVS_GPCR_bAT2: NovaScreen (NVS) G Protein-Coupled Receptor Assay for bovine Angiotensin II Receptor Type 2 (AT2) (AID 2283240)
# Summary of the method: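 Radioligand displacement on bovine cerebellar membranes, 1 hour incubation, filter-based scintillation counting; loss of signal vs DMSO. Duplicate single-point screen at 25 uM, then concentration-response to 50 uM maximum.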
# [14] = test system: guinea pig Muscarinic, Peripheral (Mperiperal) Receptor, Non-selective Binding, gene 100379235; assay: NVS_GPCR_gMPeripheral_NonSelective: NovaScreen (NVS) G Protein-Coupled Receptor Assay for guinea pig Muscarinic, Peripheral (Mperiperal) Receptor, Non-selective Binding (AID 2283250)
# Summary of the method: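 Guinea pig bladder membranes, radioligand binding read 1 h after dosing by filter scintillation counting; loss of signal vs DMSO. Primary duplicate screen at 25 uM, then concentration-response up to 50 uM.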
# [15] = molecular target: human Adenosine A2a Receptor (AdoRA2a), ADORA2A (gene 135) (UniProt P29274); assay: NVS_GPCR_hAdoRA2a: NovaScreen (NVS) G Protein-Coupled Receptor Assay for human Adenosine A2a Receptor (AdoRA2a) (AID 2283256)
# Summary of the method: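 Radioligand displacement on HEK293-derived membrane protein, cell-free; filter-based scintillation counting 1.5 hours after dosing, loss of signal vs DMSO. Single-point duplicate screen at 25 uM, actives retested in concentration series.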
# [16] = molecular target: rat Constitutive Nitric Oxide Synthase (CNOS), Nos1 (gene 24598) (UniProt P29476); assay: NVS_ENZ_rCNOS: NovaScreen (NVS) Enzymatic Assay for rat Constitutive Nitric Oxide Synthase (CNOS) (AID 2283236)
# Summary of the method: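 Enzyme activity in rat brain membrane preparation, read 1 h after dosing by filter-based radiometric scintillation counting. Primary screen in duplicate at 25 uM; actives (e.g., ≥30% inhibition) then run in concentration-response up to 50 uM.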
# [17] = molecular target: rat Catechol-O-Methyl Transferase (COMT), Comt (gene 24267) (UniProt P22734); assay: NVS_ENZ_rCOMT: NovaScreen (NVS) Enzymatic Assay for rat Catechol-O-Methyl Transferase (COMT) (AID 2283235)
# Summary of the method: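 Cell-free enzyme activity with protein extracted from rat dorsal striatum, measured by HPLC with absorbance detection. Compounds screened at 25 uM in duplicate; actives then run in concentration-response up to 50 uM, loss of signal versus DMSO.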
# [18] = test system: guinea pig Leukotriene B4 Receptor (LTB4), gene 100379538; assay: NVS_GPCR_gLTB4: NovaScreen (NVS) G Protein-Coupled Receptor Assay for guinea pig Leukotriene B4 Receptor (LTB4) (AID 2283247)
# Summary of the method: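 Radioligand displacement on guinea pig spleen membranes, filter-based scintillation counting 2 h after dosing. Primary duplicate single point at 25 uM; hits over threshold (e.g. 30% inhibition) run in concentration-response up to 50 uM, DMSO baseline.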
# human Adenosine A1 Receptor (AdoRA1), ADORA1 (gene 134), sequence (P30542 whole entry, looked up): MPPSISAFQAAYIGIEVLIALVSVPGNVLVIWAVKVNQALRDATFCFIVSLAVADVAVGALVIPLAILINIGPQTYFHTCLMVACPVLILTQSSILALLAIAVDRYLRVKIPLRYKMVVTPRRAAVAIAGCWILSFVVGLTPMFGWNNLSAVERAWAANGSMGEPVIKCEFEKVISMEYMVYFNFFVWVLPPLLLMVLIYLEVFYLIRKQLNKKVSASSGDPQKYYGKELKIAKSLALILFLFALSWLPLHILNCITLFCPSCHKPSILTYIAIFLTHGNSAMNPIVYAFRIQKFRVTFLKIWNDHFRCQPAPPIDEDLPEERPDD
# sheep Cyclooxygenase-1 (Cox1), PTGS1 (gene 443551), sequence (P05979 whole entry, looked up): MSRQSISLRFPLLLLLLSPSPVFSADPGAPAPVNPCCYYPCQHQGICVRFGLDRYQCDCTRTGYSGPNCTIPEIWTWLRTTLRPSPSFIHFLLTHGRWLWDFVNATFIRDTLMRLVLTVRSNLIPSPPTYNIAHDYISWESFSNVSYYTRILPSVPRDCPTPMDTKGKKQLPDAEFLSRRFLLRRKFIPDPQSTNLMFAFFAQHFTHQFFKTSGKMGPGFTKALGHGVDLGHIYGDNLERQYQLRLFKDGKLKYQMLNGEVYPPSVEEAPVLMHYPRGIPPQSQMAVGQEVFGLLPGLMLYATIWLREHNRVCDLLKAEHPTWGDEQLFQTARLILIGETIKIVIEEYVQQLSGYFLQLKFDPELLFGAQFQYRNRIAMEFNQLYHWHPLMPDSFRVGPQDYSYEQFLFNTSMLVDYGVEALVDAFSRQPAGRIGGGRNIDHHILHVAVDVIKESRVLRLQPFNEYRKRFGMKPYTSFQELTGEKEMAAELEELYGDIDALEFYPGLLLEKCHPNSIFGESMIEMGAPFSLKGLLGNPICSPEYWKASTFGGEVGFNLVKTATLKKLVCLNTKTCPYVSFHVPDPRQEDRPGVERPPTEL
# guinea pig Opioid, Kappa 1 Receptor (OpiateK), OPRK1 (gene 100135587), sequence (P41144 whole entry, looked up): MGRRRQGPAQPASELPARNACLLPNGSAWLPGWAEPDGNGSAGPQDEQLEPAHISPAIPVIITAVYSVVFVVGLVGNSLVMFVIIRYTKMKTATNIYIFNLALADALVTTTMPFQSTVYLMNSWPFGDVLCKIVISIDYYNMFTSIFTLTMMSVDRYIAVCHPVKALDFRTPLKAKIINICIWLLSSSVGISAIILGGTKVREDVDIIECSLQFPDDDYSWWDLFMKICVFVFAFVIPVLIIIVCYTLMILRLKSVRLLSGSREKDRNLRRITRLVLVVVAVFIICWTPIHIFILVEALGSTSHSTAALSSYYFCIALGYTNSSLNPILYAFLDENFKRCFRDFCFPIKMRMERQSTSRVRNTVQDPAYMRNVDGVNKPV
# human Vascular Endothelial Growth Factor Receptor 2 (VEGFR2), KDR (gene 3791), sequence (P35968 whole entry, looked up): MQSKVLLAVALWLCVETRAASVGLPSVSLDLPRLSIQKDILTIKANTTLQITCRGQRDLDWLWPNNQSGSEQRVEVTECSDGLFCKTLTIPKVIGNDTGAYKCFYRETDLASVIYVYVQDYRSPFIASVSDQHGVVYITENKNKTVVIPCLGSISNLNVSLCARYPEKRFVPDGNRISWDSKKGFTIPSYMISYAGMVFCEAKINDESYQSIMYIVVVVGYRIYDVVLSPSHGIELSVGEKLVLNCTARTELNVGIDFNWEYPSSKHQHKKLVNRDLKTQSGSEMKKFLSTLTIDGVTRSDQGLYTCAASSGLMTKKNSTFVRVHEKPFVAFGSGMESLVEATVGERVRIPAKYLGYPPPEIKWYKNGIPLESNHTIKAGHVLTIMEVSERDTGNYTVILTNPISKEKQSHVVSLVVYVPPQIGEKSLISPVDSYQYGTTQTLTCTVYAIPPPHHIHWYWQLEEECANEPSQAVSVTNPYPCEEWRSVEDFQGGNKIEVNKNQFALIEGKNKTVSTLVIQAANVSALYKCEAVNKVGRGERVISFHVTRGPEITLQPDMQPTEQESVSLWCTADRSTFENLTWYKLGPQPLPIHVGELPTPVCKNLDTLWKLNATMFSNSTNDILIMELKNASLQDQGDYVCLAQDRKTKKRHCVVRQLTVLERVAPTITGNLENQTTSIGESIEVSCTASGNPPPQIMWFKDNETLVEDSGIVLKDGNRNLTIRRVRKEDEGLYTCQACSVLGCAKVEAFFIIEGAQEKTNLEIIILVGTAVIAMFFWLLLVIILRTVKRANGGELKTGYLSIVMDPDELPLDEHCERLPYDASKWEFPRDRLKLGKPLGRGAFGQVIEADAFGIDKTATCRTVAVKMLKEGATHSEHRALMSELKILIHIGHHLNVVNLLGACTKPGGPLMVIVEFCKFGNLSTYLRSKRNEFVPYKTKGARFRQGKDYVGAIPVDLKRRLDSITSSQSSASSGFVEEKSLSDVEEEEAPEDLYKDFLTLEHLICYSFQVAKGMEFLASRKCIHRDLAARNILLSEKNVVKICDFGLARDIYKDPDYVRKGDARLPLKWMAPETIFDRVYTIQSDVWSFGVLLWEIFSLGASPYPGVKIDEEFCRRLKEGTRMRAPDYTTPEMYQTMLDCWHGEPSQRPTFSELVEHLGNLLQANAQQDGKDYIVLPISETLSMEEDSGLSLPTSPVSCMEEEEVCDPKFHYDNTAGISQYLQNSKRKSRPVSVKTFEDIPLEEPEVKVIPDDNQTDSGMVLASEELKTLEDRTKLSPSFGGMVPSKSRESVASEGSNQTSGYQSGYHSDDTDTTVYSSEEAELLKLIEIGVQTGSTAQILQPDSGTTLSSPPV
# sheep Cyclooxygenase-2 (Cox2), PTGS2 (gene 443460), sequence (P79208 whole entry, looked up): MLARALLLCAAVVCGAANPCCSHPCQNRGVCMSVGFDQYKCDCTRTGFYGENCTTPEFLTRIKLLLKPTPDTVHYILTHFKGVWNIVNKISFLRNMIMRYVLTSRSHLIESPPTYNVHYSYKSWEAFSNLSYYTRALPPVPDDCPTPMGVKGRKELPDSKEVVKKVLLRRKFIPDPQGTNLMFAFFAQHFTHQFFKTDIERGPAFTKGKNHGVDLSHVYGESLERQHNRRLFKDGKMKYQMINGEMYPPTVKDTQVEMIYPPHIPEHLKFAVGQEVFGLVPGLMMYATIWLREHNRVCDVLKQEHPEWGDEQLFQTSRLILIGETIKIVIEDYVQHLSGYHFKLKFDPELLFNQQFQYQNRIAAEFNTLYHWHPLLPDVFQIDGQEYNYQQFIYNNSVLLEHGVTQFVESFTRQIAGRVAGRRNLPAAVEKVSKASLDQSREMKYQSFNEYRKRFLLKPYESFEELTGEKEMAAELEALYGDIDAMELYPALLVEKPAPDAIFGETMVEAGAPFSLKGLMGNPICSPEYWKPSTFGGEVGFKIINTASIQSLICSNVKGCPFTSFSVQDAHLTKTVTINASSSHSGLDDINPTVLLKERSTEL
# human Serotonin, 5-Hydroxytryptamine Receptor 2A (5HT2A), HTR2A (gene 3356), sequence (P28223 whole entry, looked up): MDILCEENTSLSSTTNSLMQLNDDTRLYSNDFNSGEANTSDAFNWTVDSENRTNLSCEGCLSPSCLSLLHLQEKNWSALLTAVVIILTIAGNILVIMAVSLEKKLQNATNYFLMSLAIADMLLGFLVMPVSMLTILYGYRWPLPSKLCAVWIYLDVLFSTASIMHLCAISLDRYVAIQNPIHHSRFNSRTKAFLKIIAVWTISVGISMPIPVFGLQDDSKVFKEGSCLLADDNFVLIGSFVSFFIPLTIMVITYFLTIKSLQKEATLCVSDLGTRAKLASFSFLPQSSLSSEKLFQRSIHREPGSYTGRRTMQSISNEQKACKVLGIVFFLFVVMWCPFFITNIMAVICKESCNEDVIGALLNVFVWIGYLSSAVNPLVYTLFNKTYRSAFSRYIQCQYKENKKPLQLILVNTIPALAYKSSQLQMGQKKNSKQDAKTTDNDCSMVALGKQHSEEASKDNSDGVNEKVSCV
# rabbit Imidazoline 2 Central (I2C), CKB (gene 100009085), sequence (P00567 whole entry, looked up): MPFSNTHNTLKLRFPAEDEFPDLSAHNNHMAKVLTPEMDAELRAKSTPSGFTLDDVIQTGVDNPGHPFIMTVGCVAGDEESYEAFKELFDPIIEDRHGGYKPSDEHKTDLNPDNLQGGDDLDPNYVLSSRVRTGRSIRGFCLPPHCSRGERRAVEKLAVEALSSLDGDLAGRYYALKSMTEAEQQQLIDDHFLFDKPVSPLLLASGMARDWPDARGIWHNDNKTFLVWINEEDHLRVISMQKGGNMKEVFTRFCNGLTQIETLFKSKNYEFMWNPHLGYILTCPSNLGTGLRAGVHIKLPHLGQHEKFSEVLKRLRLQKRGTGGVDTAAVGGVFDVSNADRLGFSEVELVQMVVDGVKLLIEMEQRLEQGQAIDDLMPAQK
# bovine Dopamine Receptor (DR), Non-selective Binding, DRD1 (gene 281125), sequence (Q95136 whole entry, looked up): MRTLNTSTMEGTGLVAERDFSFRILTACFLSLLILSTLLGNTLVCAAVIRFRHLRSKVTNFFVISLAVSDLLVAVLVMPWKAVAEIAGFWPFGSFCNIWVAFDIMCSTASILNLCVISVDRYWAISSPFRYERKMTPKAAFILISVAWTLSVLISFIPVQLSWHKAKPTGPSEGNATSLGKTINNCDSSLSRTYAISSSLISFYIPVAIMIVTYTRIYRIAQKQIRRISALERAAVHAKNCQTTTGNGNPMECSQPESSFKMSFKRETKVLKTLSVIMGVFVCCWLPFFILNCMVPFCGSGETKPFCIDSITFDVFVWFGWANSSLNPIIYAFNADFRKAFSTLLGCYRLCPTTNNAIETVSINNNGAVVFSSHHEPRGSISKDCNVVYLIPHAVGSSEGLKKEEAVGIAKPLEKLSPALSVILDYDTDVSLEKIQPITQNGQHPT
# human Adenosine A2a Receptor (AdoRA2a), ADORA2A (gene 135), sequence (P29274 whole entry, looked up): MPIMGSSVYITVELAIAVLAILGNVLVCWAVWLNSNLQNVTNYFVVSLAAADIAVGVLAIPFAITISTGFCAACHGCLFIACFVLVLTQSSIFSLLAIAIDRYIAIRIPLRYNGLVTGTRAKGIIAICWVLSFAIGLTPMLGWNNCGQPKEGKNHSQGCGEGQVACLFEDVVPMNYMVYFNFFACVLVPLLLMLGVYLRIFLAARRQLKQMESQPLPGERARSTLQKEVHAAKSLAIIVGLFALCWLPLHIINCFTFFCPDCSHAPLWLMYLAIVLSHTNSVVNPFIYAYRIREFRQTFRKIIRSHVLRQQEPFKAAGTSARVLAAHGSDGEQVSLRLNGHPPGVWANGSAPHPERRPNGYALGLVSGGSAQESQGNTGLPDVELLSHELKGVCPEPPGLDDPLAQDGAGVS
smiles,measurement,setting,value
O=C(Nc1ccc(Cl)cc1)Nc1ccc(Cl)c(Cl)c1,outcome,[1],inactive
CC1=CC(=O)/C(=C(/C)O)C(=O)O1,outcome,[2],inactive
CCN(Cc1cccnc1)C(=O)c1cccc(Cl)c1[C@]1(C)C(=O)N(Cc2ccc(OC)cc2OC)c2ccc(Cl)cc21,outcome,[1],inactive
same,outcome,[3],inactive
same,AC50,[4],9.32 µM (active)
same,AC50,[5],15.9 µM (active)
same,AC50,[6],4.88 µM (active)
same,AC50,[7],11.1 µM (active)
OCCO,outcome,[1],inactive
O=CCCCC=O,AC50,[2],15.4 µM (active)
same,outcome,[8],inactive
CO[C@H]1/C=C/O[C@@]2(C)Oc3c(C)c(O)c4c(O)c(c(/C=N/N5CCN(C)CC5)c(O)c4c3C2=O)NC(=O)/C(C)=C\C=C\[C@H](C)[C@H](O)[C@@H](C)[C@@H](O)[C@@H](C)[C@H](OC(C)=O)[C@@H]1C,AC50,[2],7.74 µM (active)
same,AC50,[9],3.36 µM (active)
COc1cccc([C@H](O)C2CCN(CCc3ccc(F)cc3)CC2)c1OC,AC50,[10],12.7 µM (active)
same,AC50,[11],5.96 µM (active)
same,AC50,[8],5.41 µM (active)
same,AC50,[7],12.1 µM (active)
same,outcome,[12],inactive
c1ccc2ccccc2c1,outcome,[1],inactive
COc1cc(C(=O)NC2CCN(C)CC2)ccc1Nc1ncc2c(n1)N(C1CCCC1)CC(F)(F)C(=O)N2C,outcome,[1],inactive
same,AC50,[2],15.2 µM (active)
same,AC50,[13],14 µM (active)
same,AC50,[11],11.2 µM (active)
same,AC50,[5],23.2 µM (active)
same,AC50,[14],9.85 µM (active)
same,AC50,[7],23.2 µM (active)
same,AC50,[12],4.71 µM (active)
same,AC50,[15],13.8 µM (active)
Clc1cc(Cl)c2c(c1)N=C1CCCCCN1C2,AC50,[10],6.89 µM (active)
same,AC50,[14],6.74 µM (active)
same,AC50,[7],10.5 µM (active)
CCCC(=O)OCCC(C)C,outcome,[10],inactive
CCCCCCCCCCCCO,outcome,[1],inactive
CCCCOC(=O)c1ccc(O)cc1,outcome,[1],inactive
same,AC50,[2],7.62 µM (active)
same,outcome,[16],inactive
same,outcome,[7],inactive
same,AC50,[12],11.7 µM (active)
CCCOC(=O)c1cc(O)c(O)c(O)c1,AC50,[2],14.8 µM (active)
same,AC50,[17],0.454 µM (active)
same,AC50,[9],12 µM (active)
same,outcome,[18],inactive
same,AC50,[12],14.4 µM (active)
O=C1c2ccccc2C(=O)N1CCc1noc(-c2ccc(CN3CCCCCC3)s2)n1,AC50,[10],7.93 µM (active)
same,outcome,[9],inactive
same,outcome,[13],inactive
same,AC50,[11],14.6 µM (active)
same,AC50,[8],12.1 µM (active)
same,AC50,[5],2.4 µM (active)
same,AC50,[14],4.5 µM (active)
same,outcome,[7],inactive
same,outcome,[12],inactive
